Experimental data as given in ChEMBL document CHEMBL1961873, “Compounds: GSK PKIS; Assays: Nanosyn kinase panel” (2012).

Experiments:
[1] = target: Ribosomal protein S6 kinase alpha-6 (Homo sapiens) (UniProt Q9UK32); conditions: at 1 µM;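 also: each value is a mean inhibition of RSK4 from a GSK PKIS panel screen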
[2] = target: T1, Serine/threonine-protein kinase Sgk1 (Homo sapiens) (UniProt O00141); conditions: at 0.1 µM
T1 sequence (whole entry): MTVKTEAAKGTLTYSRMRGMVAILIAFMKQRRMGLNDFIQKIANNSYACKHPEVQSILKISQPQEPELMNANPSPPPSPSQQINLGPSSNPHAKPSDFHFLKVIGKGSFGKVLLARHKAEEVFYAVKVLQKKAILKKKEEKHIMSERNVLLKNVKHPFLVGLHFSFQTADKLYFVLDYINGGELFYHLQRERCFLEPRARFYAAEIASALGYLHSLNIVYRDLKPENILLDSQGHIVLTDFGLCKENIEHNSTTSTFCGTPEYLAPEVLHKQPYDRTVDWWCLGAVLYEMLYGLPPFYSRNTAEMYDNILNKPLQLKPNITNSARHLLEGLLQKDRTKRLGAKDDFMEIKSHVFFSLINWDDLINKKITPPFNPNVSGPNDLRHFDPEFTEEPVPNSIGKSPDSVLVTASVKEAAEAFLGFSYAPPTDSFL

[3] = target: T1, Serine/threonine-protein kinase Sgk1 (Homo sapiens); conditions: at 1 µM
[4] = target: T2, Serine/threonine-protein kinase Sgk2 (Homo sapiens) (UniProt Q9HBY8); conditions: at 0.1 µM
T2 sequence (whole entry): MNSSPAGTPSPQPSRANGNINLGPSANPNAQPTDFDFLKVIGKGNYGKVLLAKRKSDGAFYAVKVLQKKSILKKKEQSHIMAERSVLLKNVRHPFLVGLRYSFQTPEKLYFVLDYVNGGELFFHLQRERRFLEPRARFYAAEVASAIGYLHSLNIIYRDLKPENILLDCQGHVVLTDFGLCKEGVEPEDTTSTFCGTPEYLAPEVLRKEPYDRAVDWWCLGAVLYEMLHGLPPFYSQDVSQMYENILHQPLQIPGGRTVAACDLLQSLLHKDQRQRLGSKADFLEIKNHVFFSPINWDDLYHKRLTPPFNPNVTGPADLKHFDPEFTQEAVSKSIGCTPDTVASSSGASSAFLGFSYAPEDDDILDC

[5] = target: T2, Serine/threonine-protein kinase Sgk2 (Homo sapiens); conditions: at 1 µM
[6] = target: T3, Serine/threonine-protein kinase Sgk3 (Homo sapiens) (UniProt Q96BR1); conditions: at 0.1 µM
T3 sequence (whole entry): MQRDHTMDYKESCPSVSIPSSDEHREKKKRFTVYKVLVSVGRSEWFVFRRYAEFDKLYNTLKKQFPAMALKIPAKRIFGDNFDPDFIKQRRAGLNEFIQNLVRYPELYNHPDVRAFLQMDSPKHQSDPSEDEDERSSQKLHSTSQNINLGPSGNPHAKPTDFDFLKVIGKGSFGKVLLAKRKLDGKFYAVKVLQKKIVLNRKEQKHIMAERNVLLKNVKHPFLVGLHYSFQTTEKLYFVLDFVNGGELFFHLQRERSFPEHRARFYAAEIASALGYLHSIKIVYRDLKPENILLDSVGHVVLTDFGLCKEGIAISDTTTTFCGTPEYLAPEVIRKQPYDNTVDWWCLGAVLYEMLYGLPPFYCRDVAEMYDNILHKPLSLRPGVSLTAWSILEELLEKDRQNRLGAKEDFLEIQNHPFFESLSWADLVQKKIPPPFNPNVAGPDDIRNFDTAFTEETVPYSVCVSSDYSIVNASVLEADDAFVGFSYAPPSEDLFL

[7] = target: T3, Serine/threonine-protein kinase Sgk3 (Homo sapiens); conditions: at 1 µM
[8] = target: 5'-AMP-activated protein kinase catalytic subunit alpha-1 (Homo sapiens) (UniProt Q13131); conditions: at 0.1 µM
5'-AMP-activated protein kinase catalytic subunit alpha-1 (Homo sapiens), sequence (Q13131 whole entry, looked up): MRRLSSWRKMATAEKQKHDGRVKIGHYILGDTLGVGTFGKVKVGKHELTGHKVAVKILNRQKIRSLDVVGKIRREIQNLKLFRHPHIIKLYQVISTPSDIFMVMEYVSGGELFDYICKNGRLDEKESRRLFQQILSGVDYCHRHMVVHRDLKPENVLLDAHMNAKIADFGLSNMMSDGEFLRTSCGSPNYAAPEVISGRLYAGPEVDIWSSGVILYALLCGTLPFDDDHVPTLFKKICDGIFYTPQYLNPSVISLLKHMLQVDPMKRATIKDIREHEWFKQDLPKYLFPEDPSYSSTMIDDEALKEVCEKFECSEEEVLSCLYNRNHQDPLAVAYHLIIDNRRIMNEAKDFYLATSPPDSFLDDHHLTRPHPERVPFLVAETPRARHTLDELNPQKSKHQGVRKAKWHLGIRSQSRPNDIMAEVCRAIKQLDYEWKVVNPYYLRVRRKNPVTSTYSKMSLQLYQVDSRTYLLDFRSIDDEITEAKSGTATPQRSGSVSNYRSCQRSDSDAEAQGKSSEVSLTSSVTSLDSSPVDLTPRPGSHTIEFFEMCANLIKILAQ

[9] = target: 5'-AMP-activated protein kinase catalytic subunit alpha-1 (Homo sapiens) (UniProt Q13131); conditions: at 1 µM
[10] = target: 5'-AMP-activated protein kinase catalytic subunit alpha-2 (Homo sapiens) (UniProt P54646); conditions: at 0.1 µM
5'-AMP-activated protein kinase catalytic subunit alpha-2 (Homo sapiens), sequence (P54646 whole entry, looked up): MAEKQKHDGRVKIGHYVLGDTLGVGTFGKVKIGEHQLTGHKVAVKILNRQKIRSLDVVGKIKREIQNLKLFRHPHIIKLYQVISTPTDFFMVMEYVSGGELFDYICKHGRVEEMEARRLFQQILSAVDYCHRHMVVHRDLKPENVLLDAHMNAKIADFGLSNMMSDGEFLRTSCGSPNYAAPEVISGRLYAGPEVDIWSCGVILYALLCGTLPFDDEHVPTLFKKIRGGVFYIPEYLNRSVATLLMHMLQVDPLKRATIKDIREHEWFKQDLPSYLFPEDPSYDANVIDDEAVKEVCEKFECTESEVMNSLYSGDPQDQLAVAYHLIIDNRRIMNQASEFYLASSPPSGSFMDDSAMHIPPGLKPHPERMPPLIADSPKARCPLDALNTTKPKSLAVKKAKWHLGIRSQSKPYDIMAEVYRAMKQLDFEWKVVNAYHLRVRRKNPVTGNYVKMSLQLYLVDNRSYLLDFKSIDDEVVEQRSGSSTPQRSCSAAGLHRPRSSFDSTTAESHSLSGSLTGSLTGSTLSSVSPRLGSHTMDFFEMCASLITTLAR

[11] = target: 5'-AMP-activated protein kinase catalytic subunit alpha-2 (Homo sapiens) (UniProt P54646); conditions: at 1 µM
[12] = target: T4, NUAK family SNF1-like kinase 1 (Homo sapiens) (UniProt O60285); conditions: at 0.1 µM
T4 sequence (whole entry): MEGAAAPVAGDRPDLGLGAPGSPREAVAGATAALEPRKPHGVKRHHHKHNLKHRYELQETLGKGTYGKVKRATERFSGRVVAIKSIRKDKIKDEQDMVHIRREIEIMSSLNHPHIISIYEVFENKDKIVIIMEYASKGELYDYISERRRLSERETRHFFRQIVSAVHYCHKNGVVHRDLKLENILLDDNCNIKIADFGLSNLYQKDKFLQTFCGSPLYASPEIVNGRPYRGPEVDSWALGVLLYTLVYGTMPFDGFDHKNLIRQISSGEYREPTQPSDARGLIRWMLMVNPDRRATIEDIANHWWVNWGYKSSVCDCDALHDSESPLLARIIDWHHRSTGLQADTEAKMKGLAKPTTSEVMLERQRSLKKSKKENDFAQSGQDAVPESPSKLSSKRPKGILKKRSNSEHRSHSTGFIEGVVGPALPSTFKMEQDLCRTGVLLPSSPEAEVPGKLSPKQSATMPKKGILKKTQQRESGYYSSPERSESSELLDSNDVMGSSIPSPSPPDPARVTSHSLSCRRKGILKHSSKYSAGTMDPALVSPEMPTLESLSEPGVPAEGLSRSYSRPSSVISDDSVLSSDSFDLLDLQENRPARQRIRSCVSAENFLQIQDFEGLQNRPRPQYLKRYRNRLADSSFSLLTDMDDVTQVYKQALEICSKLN

[13] = target: T4, NUAK family SNF1-like kinase 1 (Homo sapiens); conditions: at 1 µM
[14] = target: T5, Serine/threonine-protein kinase BRSK1 (Homo sapiens) (UniProt Q8TDC3); conditions: at 0.1 µM
T5 sequence (whole entry): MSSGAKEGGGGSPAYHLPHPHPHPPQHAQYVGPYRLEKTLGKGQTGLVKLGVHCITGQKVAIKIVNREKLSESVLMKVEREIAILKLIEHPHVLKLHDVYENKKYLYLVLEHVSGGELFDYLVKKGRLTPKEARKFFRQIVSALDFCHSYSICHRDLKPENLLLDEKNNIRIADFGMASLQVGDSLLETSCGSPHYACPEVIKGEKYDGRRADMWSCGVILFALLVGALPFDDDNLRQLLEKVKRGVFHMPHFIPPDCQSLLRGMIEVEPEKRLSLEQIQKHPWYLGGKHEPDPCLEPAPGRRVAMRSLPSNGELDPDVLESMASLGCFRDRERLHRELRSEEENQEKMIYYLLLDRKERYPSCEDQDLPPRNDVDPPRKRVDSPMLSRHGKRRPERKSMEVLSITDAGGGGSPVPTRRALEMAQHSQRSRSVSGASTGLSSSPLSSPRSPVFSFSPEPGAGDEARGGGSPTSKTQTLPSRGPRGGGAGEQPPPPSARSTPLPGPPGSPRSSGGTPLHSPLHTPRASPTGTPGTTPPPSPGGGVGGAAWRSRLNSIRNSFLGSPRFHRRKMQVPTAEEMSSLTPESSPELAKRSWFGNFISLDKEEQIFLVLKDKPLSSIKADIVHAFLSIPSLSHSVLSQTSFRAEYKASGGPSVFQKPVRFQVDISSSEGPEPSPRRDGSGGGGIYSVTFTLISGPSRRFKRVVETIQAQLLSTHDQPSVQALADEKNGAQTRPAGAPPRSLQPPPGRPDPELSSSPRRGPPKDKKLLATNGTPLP

[15] = target: T5, Serine/threonine-protein kinase BRSK1 (Homo sapiens); conditions: at 1 µM
[16] = target: T6, Serine/threonine-protein kinase BRSK2 (Homo sapiens) (UniProt Q8IWQ3); conditions: at 0.1 µM
T6 sequence (whole entry): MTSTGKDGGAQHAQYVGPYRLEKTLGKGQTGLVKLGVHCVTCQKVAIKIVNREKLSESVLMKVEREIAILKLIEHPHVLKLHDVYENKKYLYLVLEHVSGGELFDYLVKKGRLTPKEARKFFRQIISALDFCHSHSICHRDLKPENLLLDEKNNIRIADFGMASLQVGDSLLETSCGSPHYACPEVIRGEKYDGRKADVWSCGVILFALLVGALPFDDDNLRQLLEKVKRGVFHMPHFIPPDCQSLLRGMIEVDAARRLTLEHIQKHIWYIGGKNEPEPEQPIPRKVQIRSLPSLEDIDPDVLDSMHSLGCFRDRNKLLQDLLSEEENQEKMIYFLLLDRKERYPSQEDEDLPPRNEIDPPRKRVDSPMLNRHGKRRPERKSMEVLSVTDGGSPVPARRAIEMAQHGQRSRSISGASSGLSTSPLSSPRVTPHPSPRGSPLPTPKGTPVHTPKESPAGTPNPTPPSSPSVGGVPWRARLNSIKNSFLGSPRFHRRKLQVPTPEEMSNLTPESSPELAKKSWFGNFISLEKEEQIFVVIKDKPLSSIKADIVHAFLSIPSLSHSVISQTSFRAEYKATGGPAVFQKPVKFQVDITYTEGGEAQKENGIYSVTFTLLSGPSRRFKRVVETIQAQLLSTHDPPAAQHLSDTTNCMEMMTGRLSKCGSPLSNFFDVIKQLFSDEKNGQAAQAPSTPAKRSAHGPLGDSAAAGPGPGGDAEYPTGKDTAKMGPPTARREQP

[17] = target: T6, Serine/threonine-protein kinase BRSK2 (Homo sapiens); conditions: at 1 µM
[18] = target: Calcium/calmodulin-dependent protein kinase type 1D (Homo sapiens) (UniProt Q8IU85); conditions: at 0.1 µM
Calcium/calmodulin-dependent protein kinase type 1D (Homo sapiens), sequence (Q8IU85 whole entry, looked up): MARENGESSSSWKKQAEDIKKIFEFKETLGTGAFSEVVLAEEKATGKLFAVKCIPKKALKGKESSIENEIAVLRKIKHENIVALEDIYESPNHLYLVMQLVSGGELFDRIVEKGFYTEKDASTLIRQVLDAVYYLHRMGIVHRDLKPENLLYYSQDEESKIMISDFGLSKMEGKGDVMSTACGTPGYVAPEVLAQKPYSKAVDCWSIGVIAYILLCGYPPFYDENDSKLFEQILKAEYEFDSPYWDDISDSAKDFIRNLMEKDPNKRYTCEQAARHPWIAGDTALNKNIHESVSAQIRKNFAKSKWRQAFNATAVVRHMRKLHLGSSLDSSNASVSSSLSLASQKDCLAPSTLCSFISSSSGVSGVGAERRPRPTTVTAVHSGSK

[19] = target: Calcium/calmodulin-dependent protein kinase type 1D (Homo sapiens) (UniProt Q8IU85); conditions: at 1 µM
[20] = target: Calcium/calmodulin-dependent protein kinase type II subunit alpha (Homo sapiens) (UniProt Q9UQM7); conditions: at 0.1 µM;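 also: reported values are averages (mean inhibition of CAMK2A)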
Calcium/calmodulin-dependent protein kinase type II subunit alpha (Homo sapiens), sequence (Q9UQM7 whole entry): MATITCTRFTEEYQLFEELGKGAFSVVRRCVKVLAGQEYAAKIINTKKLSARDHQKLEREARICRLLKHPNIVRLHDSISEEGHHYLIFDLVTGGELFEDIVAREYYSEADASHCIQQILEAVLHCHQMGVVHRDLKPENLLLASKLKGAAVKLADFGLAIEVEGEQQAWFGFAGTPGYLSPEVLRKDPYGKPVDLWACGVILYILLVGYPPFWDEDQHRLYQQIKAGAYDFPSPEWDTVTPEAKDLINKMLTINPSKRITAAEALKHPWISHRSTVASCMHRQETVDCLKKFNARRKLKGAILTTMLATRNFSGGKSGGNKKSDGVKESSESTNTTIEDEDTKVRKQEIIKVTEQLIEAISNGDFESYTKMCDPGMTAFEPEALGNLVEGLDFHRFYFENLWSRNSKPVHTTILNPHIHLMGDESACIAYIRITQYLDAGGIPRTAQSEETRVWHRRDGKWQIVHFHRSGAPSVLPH

Ribosomal protein S6 kinase alpha-6 (Homo sapiens), sequence (Q9UK32 whole entry): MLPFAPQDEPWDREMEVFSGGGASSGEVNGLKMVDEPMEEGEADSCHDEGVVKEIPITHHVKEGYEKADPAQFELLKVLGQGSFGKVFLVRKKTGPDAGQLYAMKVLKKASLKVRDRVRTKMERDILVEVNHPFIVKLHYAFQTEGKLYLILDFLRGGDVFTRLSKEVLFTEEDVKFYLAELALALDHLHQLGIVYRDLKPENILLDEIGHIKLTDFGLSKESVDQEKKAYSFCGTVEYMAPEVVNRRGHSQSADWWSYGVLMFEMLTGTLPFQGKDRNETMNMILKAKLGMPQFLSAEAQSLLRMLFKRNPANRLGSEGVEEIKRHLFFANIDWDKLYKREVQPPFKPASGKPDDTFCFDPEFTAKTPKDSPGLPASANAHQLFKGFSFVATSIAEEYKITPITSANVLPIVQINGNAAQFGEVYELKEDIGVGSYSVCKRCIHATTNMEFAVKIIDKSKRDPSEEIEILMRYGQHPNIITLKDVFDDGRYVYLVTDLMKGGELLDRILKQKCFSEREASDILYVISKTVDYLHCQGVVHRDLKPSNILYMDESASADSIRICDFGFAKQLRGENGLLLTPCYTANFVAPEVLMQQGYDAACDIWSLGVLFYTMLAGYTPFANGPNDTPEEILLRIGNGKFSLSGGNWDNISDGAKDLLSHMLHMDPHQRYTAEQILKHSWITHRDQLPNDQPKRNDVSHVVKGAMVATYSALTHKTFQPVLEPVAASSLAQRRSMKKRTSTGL

SMILES | inhibition [1] | inhibition [2] | inhibition [3] | inhibition [4] | inhibition [5] | inhibition [6] | inhibition [7] | inhibition [8] | inhibition [9] | inhibition [10] | inhibition [11] | inhibition [12] | inhibition [13] | inhibition [14] | inhibition [15] | inhibition [16] | inhibition [17] | inhibition [18] | inhibition [19] | inhibition [20]
COc1cc(/C=N/Nc2ncnc3[nH]ncc23)ccc1O | 13.3% | 13% | 54.4% | 6.14% | 19.9% | 3.82% | 5.26% | 5.24% | 20.5% | 2.66% | 20.2% | 6.98% | 27.6% | 1.12% | 18% | 4.62% | 22.9% | 1.07% | 5.49% | 2.62%
Cc1ccc(O)cc1Nc1ccnc2cc(-c3ccccn3)ccc12 | 1.1% | 3.35% | 0.75% | 4.28% | 0.49% | 4.38% | 1.94% | 4.22% | 4.05% | 1.74% | 6.05% | 4.17% | 7.44% | 3.63% | 5.99% | 3.25% | 3.89% | 1.22% | 1.32% | 6.72%
CN(C)CCOc1ccc(-c2nc(-c3ccncc3)c(-c3ccc4c(c3)CC/C4=N\O)[nH]2)cc1 | 2.06% | 2.17% | 4.78% | 2.44% | 5.4% | 2.89% | 4.02% | 2.12% | 5.29% | -0.6% | 2.75% | 1.23% | 8.79% | -0.13% | 1.11% | 0.6% | 3.51% | 0.25% | 1.72% | 2.79%
CCn1c(-c2nonc2N)nc2ccccc21 | 10.4% | 4.57% | 5.48% | -0.51% | 9.28% | 2.3% | 23.6% | 3.06% | 1.63% | 0.31% | 4.49% | 1.56% | 10.1% | 2.54% | 8.27% | 1.85% | 9.49% | 1.89% | 2.35% | 4.29%
CN1CCC(n2cnc(-c3ccc(F)cc3)c2-c2ccnc(Nc3ccccc3)n2)CC1 | 2.69% | 2.19% | 5.36% | 3.28% | 5.4% | 2.89% | 3.19% | 2.05% | 3.64% | -0.33% | 2.34% | -2.56% | 4.19% | 0.59% | 0.41% | 0.56% | 1.93% | 0.81% | 1.85% | 3.46%
CCc1nn2ncccc2c1-c1ccnc(NC2CC2)n1 | 1.93% | 2.68% | 3.56% | 0.28% | -2.61% | 2.22% | 3.01% | 1.09% | 4.1% | 2.14% | 2.42% | -1.38% | 1.14% | 3.05% | 1.03% | 1.62% | 4.01% | 1.12% | 2.41% | 2.89%
